# Compound activity: PubChem BioAssay, The Scripps Research Institute Molecular Screening Center
# GPR151 activ: human GPR151 activation; hit rate 1% among 650,000; PathHunter beta-arrestin GPR151 cells, luminescence; AID 1508602; Q8TDV0; activation, % at 11.2 µM; in the data active = activation above about 4.9%;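 also: 0% = median of compound wells and 100% = cells with positive control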
# FBW7 act: human FBW7 E3 ligase activation, primary screen | AlphaScreen FBW7–phospho-cyclin E peptide binding, activator screen | normalized activity (activation), % at 26.1 µM | hit rate 0.13% among 650,000 | Q969H0; in the data active = normalized activity above about 1.9%;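 also: purified mutant Fbw7 with reduced substrate affinity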
# MITF primary: human MITF inhibition, primary screen; O75030; AlphaScreen MITF homodimerization, bead proximity signal; inhibition, % at 2.6 µM; hit rate 0.91% among 650,000; in the data active = inhibition above about 50%;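 also: 0% = vehicle wells with protein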
# TEAD-YAP inh: TEAD-YAP interaction inhibition; AID 1259422; hit rate 1.4% among 640,000; HEK-TIYL cells, TEAD-Gal4/YAP UAS-luciferase luminescence; inhibition, % at 9.12 µM; in the data active = inhibition above about 32%;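 also: 0% = median of test compound wells and 100% = reference inhibitor wells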
# GPR151 conf act: confirmation of human GPR151 activators; shares compounds with GPR151 activ; GPR151 PathHunter beta-arrestin cells, luminescence, 90 min; % of EA-reagent control over plate median; activation, % at 11.2 µM; 6,700 tested, under 10 active; AID 1508609;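 active = mean percent activation across replicates above the confirmation screen cutoff of 4.91%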
# GPR119 ag: activates human GPR119 in a GPR151 counter-screen | shares compounds with GPR151 activ | AID 1508611 | hit rate 0.3% among 6,700 | activation, % at 11.2 µM | GPR119 PathHunter beta-arrestin cells, luminescence, 90 min; 0 = compound-well median, 100 = enzyme-acceptor control;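 active = mean percent activation in the counterscreen above 29.09%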;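 also: counterscreen on off-target GPR119 to flag nonselective hits from the GPR151 activator screen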
# Target sequence (Q8TDV5 whole entry, looked up): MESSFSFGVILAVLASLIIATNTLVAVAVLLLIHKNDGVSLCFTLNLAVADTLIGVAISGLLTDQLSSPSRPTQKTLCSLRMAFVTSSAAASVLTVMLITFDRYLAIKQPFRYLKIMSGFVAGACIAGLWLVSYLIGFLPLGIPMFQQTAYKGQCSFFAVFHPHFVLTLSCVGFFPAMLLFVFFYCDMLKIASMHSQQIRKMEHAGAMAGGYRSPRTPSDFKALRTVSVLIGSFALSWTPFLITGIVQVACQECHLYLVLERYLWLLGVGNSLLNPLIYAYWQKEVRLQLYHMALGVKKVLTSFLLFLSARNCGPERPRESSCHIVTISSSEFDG
# Starred values were filed as active, the others as inactive; / = no result given. In the library only some 3.5% were active in any assay of this set; here they are far more common.
SMILES,GPR151 activ,FBW7 act,MITF primary,TEAD-YAP inh,GPR151 conf act,GPR119 ag
CC(C)Nc1cc(N2CCC(=O)CC2)c2noc3c2c1C(=O)c1ccccc1-3,0,0,22,-16,/,/
Cc1cc(C)n2nc(NCc3ccccc3Cl)nc2n1,5.1*,0,15,-20,1,5
COc1ccc(CNC(=O)C2CCN(C(=O)c3ccc(Br)cc3)CC2)cc1,6.4*,0,2,2,0,5
COc1ccc(N=C2SC(CC(=O)Nc3ccccc3)C(=O)N2CCN(C)C)cc1 (centres undefined),0,0,18,3,/,/
CC(C)Oc1ccc(C2CC(=O)NC(=O)C2)cc1,6.7*,1,24,0,0,13
Cc1ccc(/C(N)=N/OC(=O)Cc2cccc3ccccc23)cc1,1,0,-3,4,/,/
NC(=O)c1ccc2[nH]nc(-c3cccc(OCCN4CCCCC4)c3)c2c1,-1,0,10,16,/,/
O=C(Nc1ccc2c(c1)OCO2)c1cnc(Nc2ccc3ncccc3c2)s1,0,0,8,1,/,/
CC(=O)O[C@]1(C(C)=O)CC[C@H]2[C@@H]3C=C(Cl)C4=CC(=O)CC[C@]4(C)[C@H]3CC[C@@]21C,5.2*,0,16,/,0,15
COc1ccc(CN2CCC3(CCC(CNS(=O)(=O)C(C)C)O3)CC2)cc1 (centres undefined),6.3*,0,-3,0,0,3
Cc1ccc(C)c(OCC(=O)O/N=C(\N)c2ccc(I)cc2)c1,5.5*,0,-14,3,0,-2
Cc1ccc(NC(=O)NCC2CCCN2S(=O)(=O)c2ccc(C)cc2)cc1 (centres undefined),5.8*,0,0,-35,-1,-18
CCOC(=O)C1=C(N)N(c2ccc([N+](=O)[O-])cc2)C2=C(C(=O)CC(C)(C)C2)C1c1cc(OC)c(OC)c(OC)c1 (centres undefined),3,0,11,12,/,/
O=C(Nc1ccccc1Cl)c1ccc(F)c(S(=O)(=O)NCc2ccco2)c1,-2,0,8,9,/,/
O=C(Cc1cn(-c2ccc(Nc3ccccc3)nn2)c2ccccc12)NCc1nc2ccccc2[nH]1,5.3*,0,-1,-10,0,-6
Cc1ccc(N(Cc2ccccc2)S(C)(=O)=O)cc1,2,0,5,6,/,/
O=C(NCc1cccnc1)c1cc(-c2ccc(F)cc2)no1,5.0*,0,14,-23,0,-6
O=C(c1ccccc1F)N1CCN(Cc2ccccc2)CC1,-1,0,3,8,/,/
Oc1oc(-c2ccccc2Br)nc1C=Nc1ccc(I)cc1,9.3*,0,6,-1,0,2
COc1cncc(-c2cnc(NCCCc3ccccc3)c3nccn23)c1,2,0,15,-28,/,/
Cc1ccc(N2C(=O)SC(Nc3ccc(F)cc3)C2=O)cc1 (centres undefined),5.4*,0,7,-14,0,-9
CCS(=O)(=O)Nc1cccc(N2CCC(NC(C)c3ccccc3Cl)CC2)c1 (centres undefined),0,0,8,4,/,/
CCOC(=O)N1CCN(c2c(NC3CCC(C)CC3)c(=O)c2=O)CC1 (centres undefined),5.0*,0,1,-3,0,9
COc1cccc(NC(=S)N/N=C/c2ccc(O)cc2O)c1,-3,0,10,-18,/,/
NS(=O)(=O)c1ccc(CCNC(=O)CSc2nc(NC3CCCCC3)c3ccccc3n2)cc1,5.1*,0,4,2,-1,-4
SMILES,GPR151 activ,FBW7 act,MITF primary,TEAD-YAP inh,GPR151 conf act,GPR119 ag
O=C(OCc1ccccc1)N1CCN2C(=O)[C@H]3CCCN3C(=O)[C@H]2C1,2,0,-1,-6,/,/
Cc1csc(CN(C)C(=O)CC2C(=O)NCCN2CC2CCCCC2)n1 (centres undefined),5.3*,0,9,8,-1,-2
CS(=O)(=O)N(CC(=O)NCc1ccccc1)c1cccc(Cl)c1,6.1*,1,16,6,-1,-4
COCCCNC(=O)c1cc2c(=O)n3cccc(C)c3nc2n(CCOC)c1=N,6.6*,0,27,5,0,-1
COc1cc(/C=N/N=C2/C(=O)Nc3ccccc32)cc(OC)c1O,3,0,-8,2,/,/
Cc1nnc2c(N3CCN(c4ccccn4)CC3)nc3ccccc3n12,6.2*,0,-6,1,0,-2
O=S(=O)(c1ccc(Sc2ccc(S(=O)(=O)N3CCCCC3)cc2)cc1)N1CCCCC1,1,0,1,9,/,/
CCCN1CCN(C(=S)NCCc2ccc(OC)c(OC)c2)CC1,5.5*,0,5,1,0,-4
CC1CCC2(CC1)C(C#N)=C1SCCN1C(=O)C2C#N (centres undefined),0,0,10,6,/,/
NNC(=O)c1cc(-c2ccc(F)cc2)nc2ccccc12,6.1*,0,5,2,1,16
O=S(=O)(c1ccc(Cl)cc1)N1CCN(Cc2ccc(F)cc2)CC1,1,0,1,-3,/,/
Cc1cccc(C(=O)OCC(=O)c2cccc([N+](=O)[O-])c2)c1O,-2,0,-7,-10,/,/
C=CCn1c(COc2ccc(OC)cc2)nc2ccccc21,-1,0,-4,-59,/,/
COc1ccc2nc(Cl)c(C3CC(c4ccccc4)=NN3C(=O)CCCC(=O)O)cc2c1 (centres undefined),5.0*,0,17,3,0,2
CCOc1ccc2nc(C(=O)N3CCCCC3)sc2c1,11*,0,4,-63,-1,-4
O=C1[C@@H]2CCCN2C(=O)[C@H]2CN(Cc3cnn(-c4ccccc4Cl)c3)CCN12,0,0,3,-2,/,/
COc1ccc(/C=C2/C(=O)NC(=O)N(c3ccccc3F)C2=O)cc1Br,4,0,-6,1,/,/
CCN1CCN(C2=NS(=O)(=O)C(c3ccc(C)cc3)=C2C)CC1,12*,0,12,-1,0,8
Cc1cc(NC(=O)COC(=O)CC2CCCCC2)no1,5.0*,0,16,-3,1,5
COc1cc(/C=C/C(=O)O)ccc1OCC(=O)Nc1ccccc1,2,0,-3,-6,/,/
O=C(CN1C(=O)c2ccccc2C1=O)Nn1c(-c2cccc(Cl)c2)nc2ccccc2c1=O,6.7*,1,19,-10,0,13
O=C(Nc1ccc2oc(-c3cccc(Cl)c3)nc2c1)c1cc([N+](=O)[O-])ccc1Cl,1,0,-7,17,/,/
Cc1nc(SCc2ccccc2C)c2c(=O)n(C)c(=O)n(C)c2n1,-1,0,0,5,/,/
CCOC(=O)c1cnc2c(OC)cccc2c1Nc1cccc(C(=O)O)c1,5.3*,0,11,-3,2,12
Cc1cccc(N=c2sc(C3=c4ccccc4=NC3=O)c(O)n2-c2cccc(C)c2)c1,0,0,-3,2,/,/
COc1ccccc1NC(=O)C1=C(C)Nc2nc(-c3ccco3)nn2C1c1ccc(O)cc1 (centres undefined),1,0,8,-17,/,/
